Data on 36 compounds can be found in PubChem BioAssay (NCATS).

SMILES strings stand for the structures. Results filed as inconclusive are left out. A number with no mark means an inactive call. Calls of active or inactive are those of the source. Unless noted, calls come from the whole dose curve.

Experiment [1] in a line: qHTS for Inhibitors of the Functional Ribonucleoprotein Complex (vRNP) of Lassa (LASV) Arenavirus: LASV Primary Screen - GLuc reporter signal (AID 1347082; calls by dose curve; tested in HEK293 reporter line; note: nearly all actives have a fitted effect of over 60% in size).
Experiment [2] is described as follows: qHTS for Inhibitors of the Functional Ribonucleoprotein Complex (vRNP) of Lassa (LASV) Arenavirus: Viability assay - alamar blue signal for LASV Primary Screen (AID 1347083; calls by dose curve; tested in HEK293 reporter line; note: nearly all actives have a fitted effect of over 80% in size). (In general: Quantitative high-throughput screening tests each substance at several concentrations.)
Experiment [3] in a line: qHTS for Inhibitors of the Functional Ribonucleoprotein Complex (vRNP) of Lymphocytic Choriomeningitis Arenaviruses (LCMV): Viability assay - alamar blue signal for LCMV Primary Screen (AID 1347085; calls by dose curve; tested in HEK293 reporter line; note: nearly all actives have a fitted effect of over 80% in size).
The target in experiment [4] is Nucleoprotein (Lymphocytic choriomeningitis virus (strain Armstrong)) (UniProt P09992). The experiment is described as follows: qHTS for Inhibitors of the Functional Ribonucleoprotein Complex (vRNP) of Lymphocytic Choriomeningitis Arenaviruses (LCMV): LCMV Primary Screen - GLuc reporter signal (AID 1347086). Note: nearly all actives have a fitted effect of over 70% in size.
Nucleoprotein (Lymphocytic choriomeningitis virus (strain Armstrong)), sequence (P09992 whole entry, looked up): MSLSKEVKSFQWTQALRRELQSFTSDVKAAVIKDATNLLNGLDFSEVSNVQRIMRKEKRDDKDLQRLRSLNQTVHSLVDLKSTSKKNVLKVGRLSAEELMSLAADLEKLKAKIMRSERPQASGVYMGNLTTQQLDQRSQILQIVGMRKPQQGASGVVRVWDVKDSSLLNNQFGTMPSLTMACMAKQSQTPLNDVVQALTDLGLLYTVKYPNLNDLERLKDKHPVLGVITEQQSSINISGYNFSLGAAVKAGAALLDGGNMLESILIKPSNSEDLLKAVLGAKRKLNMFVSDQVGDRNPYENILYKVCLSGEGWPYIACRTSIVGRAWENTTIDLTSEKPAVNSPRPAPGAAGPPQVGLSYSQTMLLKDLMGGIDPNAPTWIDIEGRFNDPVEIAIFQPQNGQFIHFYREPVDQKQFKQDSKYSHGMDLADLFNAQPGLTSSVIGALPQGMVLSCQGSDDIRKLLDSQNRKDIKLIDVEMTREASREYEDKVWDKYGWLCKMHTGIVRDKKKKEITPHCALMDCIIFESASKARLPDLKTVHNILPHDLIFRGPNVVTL
Potency is the fitted concentration of half-maximal effect.

As to `C[C@@H]1OC(=O)[C@H]2C[C@H]3CCCC[C@@H]3[C@@H](/C=C/[C@H]3CCC[C@H](C)N3C)[C@@H]12`, the Potency entry in experiment [1], in experiment [2], in experiment [3] and in experiment [4] was “inactive” in each case.

In the case of `COc1cc(OC)cc(-c2ccc3ncc4ccc(=O)n(-c5ccc(N6CCNCC6)c(C(F)(F)F)c5)c4c3c2)c1`, the Potency is 10.9 µM (active) in experiment [1], 6.85 µM (active) in experiment [2], 1.93 µM (active) in experiment [3] and 3.06 µM (active) in experiment [4].

In the case of `CC(=O)OC1C(OC(C)=O)C2C(C)CC3OC(=O)C(C)C3CC2(C)C1OC(C)=O` (centres undefined), the Potency entry in experiment [1], in experiment [2], in experiment [3] and in experiment [4] was “inactive” in each case.

With `Cc1ccc2c(c1)C(=O)c1ccccc1C2=O`, the Potency entry in experiment [1], in experiment [2], in experiment [3] and in experiment [4] was “inactive” in each case.

For `O=Cc1ccnc2ccccc12`, the Potency result in experiment [1], in experiment [2], in experiment [3] and in experiment [4] was “inactive” in each case.

For the compound `COc1ccc2c(Oc3ccc(NC(=O)c4c(C)n(CC(C)(C)O)n(-c5ccccc5)c4=O)nc3)ccnc2c1`, the Potency entry in experiment [1], in experiment [2], in experiment [3] and in experiment [4] was “inactive” in each case.

For the compound `CC1(C)C[C@H](O)[C@@]23C[C@@H](OC2=O)[C@]2(C)C(=CCC4[C@@]5(C)CC[C@H](O)C(C)(C)C5CC[C@]42C)[C@@H]3C1` (some centres undefined), the Potency entry in experiment [1], in experiment [2], in experiment [3] and in experiment [4] was “inactive” each time.

Regarding `CC(C)=CCCC1(C)C=Cc2c(c(C)cc3c2[nH]c2cc(O)ccc23)O1` (centres undefined), the Potency result in experiment [1], in experiment [2], in experiment [3] and in experiment [4] was “inactive” each time.

With `COc1cc(O)c2c(=O)c3c(O)ccc(O)c3oc2c1`, the Potency entry in experiment [1], in experiment [2], in experiment [3] and in experiment [4] was “inactive” in each case.

As for `CC(=O)NC(Cc1cnc[nH]1)C(=O)O` (centres undefined), the Potency entry in experiment [1], in experiment [2], in experiment [3] and in experiment [4] was “inactive” each time.

In the case of `CCCCCCCCCCCCCCCCCCOS(=O)(=O)O`, the Potency result in experiment [1], in experiment [2], in experiment [3] and in experiment [4] was “inactive” in each case.

With `CC1=CC[C@@]23C[C@@H]1C(C)(C)[C@@H]2CC[C@H]3C`, the Potency result in experiment [1], in experiment [2], in experiment [3] and in experiment [4] was “inactive” in each case.

As for `C=C(C)C(O)Cc1c(OC)ccc(C(=O)/C=C/c2ccc(O)cc2)c1O` (centres undefined), the Potency entry in experiment [1], in experiment [2], in experiment [3] and in experiment [4] was “inactive” each time.

With `COc1cc(/C=C/C(=O)OC[C@H]2O[C@H](OC3(CO)OC(CO)C(O)C3O)[C@H](O)[C@@H](O)[C@@H]2O)ccc1O` (some centres undefined), the Potency result in experiment [1], in experiment [2], in experiment [3] and in experiment [4] was “inactive” throughout.

On to `COc1ccc([C@@H]2[C@@H](O)[C@H](O)[C@@H](C)N2C)cc1OC`, for which the Potency entry in experiment [1], in experiment [2], in experiment [3] and in experiment [4] was “inactive” in each case.

Turning to `CO[C@H]1[C@@H](OC)CC(OC2OC(CO)C(O)C(O)C2O)/C(=C\C#N)[C@@H]1O` (some centres undefined), the Potency result in experiment [1], in experiment [2], in experiment [3] and in experiment [4] was “inactive” throughout.

On to `OCCN1C[C@H](O)[C@@H](O)[C@H](O)[C@@H]1CO`, for which the Potency result in experiment [1], in experiment [2], in experiment [3] and in experiment [4] was “inactive” each time.

As for `COc1ccc(-c2coc3cc(O[C@@H]4O[C@H](CO)[C@@H](O)[C@H](O)[C@H]4O)c(OC)cc3c2=O)cc1`, the Potency result in experiment [1], in experiment [2], in experiment [3] and in experiment [4] was “inactive” in each case.

Regarding `CC/C=C/CCO`, the Potency entry in experiment [1], in experiment [2], in experiment [3] and in experiment [4] was “inactive” in each case.

For the compound `CC1(C)CCC[C@@](C)([C@H]2CC[C@]3(C)[C@@H]2[C@H](O)CC2[C@@]4(C)CC[C@H](O)C(C)(C)[C@@H]4[C@@H](O)C[C@]23C)O1` (some centres undefined), the Potency result in experiment [1], in experiment [2], in experiment [3] and in experiment [4] was “inactive” in each case.

Regarding `CCCC1(C)C(C#N)(C#N)C1(C#N)C#N`, the Potency result in experiment [1], in experiment [2], in experiment [3] and in experiment [4] was “inactive” throughout.

For the compound `CCCCCCCCCCCCC`, the Potency result in experiment [1], in experiment [2], in experiment [3] and in experiment [4] was “inactive” each time.

For the compound `COc1cc(C)ccc1C(C)C`, the Potency result in experiment [1], in experiment [2], in experiment [3] and in experiment [4] was “inactive” in each case.

Take `CC(=O)O[C@H]1C[C@@]2(O)[C@@H](OC(=O)c3ccccc3)C3[C@@](C)([C@@H](O)C[C@H]4OC[C@@]34OC(C)=O)[C@@H](O)[C@H](OC(C)=O)C(=C1C)C2(C)C` (some centres undefined): the Potency result in experiment [1], in experiment [2], in experiment [3] and in experiment [4] was “inactive” each time.

`C/C(=C\CNc1ncnc2c1ncn2[C@@H]1O[C@H](CO)[C@@H](O)[C@H]1O)CO`: the Potency entry in experiment [1], in experiment [2], in experiment [3] and in experiment [4] was “inactive” throughout.

Consider `COc1cc2c(cc1OC)C(C(=O)c1ccc(OC)c(OC)c1O)=NCC2`, for which the Potency result in experiment [1], in experiment [2], in experiment [3] and in experiment [4] was “inactive” each time.

In the case of `C[C@@H]1CC(=O)[C@H]2CC(CO)=CCC[C@@H]2[C@@]1(C)CC/C(=C/CO)CO`, the Potency result in experiment [1], in experiment [2], in experiment [3] and in experiment [4] was “inactive” in each case.

With `CC1(C)CCC[C@]2(C)[C@H]3CC(=O)O[C@]3(C)CC[C@@H]12`, the Potency entry in experiment [1], in experiment [2], in experiment [3] and in experiment [4] was “inactive” throughout.

With `Cc1ccc(C(C)(C)O)cc1`, the Potency result in experiment [1], in experiment [2], in experiment [3] and in experiment [4] was “inactive” in each case.

For `CC(C)CCOC(=O)c1ccccc1`, the Potency result in experiment [1], in experiment [2], in experiment [3] and in experiment [4] was “inactive” throughout.

In the case of `O=C(NCO)c1cccnc1`, the Potency result in experiment [1], in experiment [2], in experiment [3] and in experiment [4] was “inactive” each time.

Turning to `O=C1CCCCCCCCCCCCCCCO1`, the Potency entry in experiment [1], in experiment [2], in experiment [3] and in experiment [4] was “inactive” in each case.

Regarding `O=C(C=CC=Cc1ccc2c(c1)OCO2)N1CCCCC1`, the Potency entry in experiment [1], in experiment [2], in experiment [3] and in experiment [4] was “inactive” throughout.

`O=c1ccc2ccc(O[C@@H]3O[C@H](CO[C@@H]4OC[C@](O)(CO)[C@H]4O)[C@@H](O)[C@H](O)[C@H]3O)cc2o1`: the Potency result in experiment [1], in experiment [2], in experiment [3] and in experiment [4] was “inactive” throughout.

On to `CC1(C)C=Cc2c(ccc(C(=O)/C=C/c3ccccc3)c2O)O1`, for which the Potency result in experiment [1], in experiment [2], in experiment [3] and in experiment [4] was “inactive” throughout.

As to `CC(C)CN(C[C@H](O)[C@H](Cc1ccccc1)NC(=O)O[C@H]1CCOC1)S(=O)(=O)c1ccc(N)cc1`, the Potency result in experiment [1], in experiment [2], in experiment [3] and in experiment [4] was “inactive” throughout.
